Values joined by “and” are separate entries in the source; they are usually repeats but may differ in a detail not shown here. Equal entries are not always repeated.
Experiments:
[1] = target: Serine/threonine-protein kinase MARK2 (Homo sapiens) (UniProt Q7KZI7); details: at 1 µM
[2] = target: PAS domain-containing serine/threonine-protein kinase (Homo sapiens) (UniProt Q96RG2); details: at 0.1 µM
[3] = target: PAS domain-containing serine/threonine-protein kinase (Homo sapiens) (UniProt Q96RG2); details: at 1 µM
[4] = target: Phosphorylase b kinase gamma catalytic chain, skeletal muscle/heart isoform (Homo sapiens) (UniProt Q16816); details: at 0.1 µM
Chain of Phosphorylase b kinase gamma catalytic chain, skeletal muscle/heart isoform (Homo sapiens) (Q16816 whole entry, looked up, canonical isoform): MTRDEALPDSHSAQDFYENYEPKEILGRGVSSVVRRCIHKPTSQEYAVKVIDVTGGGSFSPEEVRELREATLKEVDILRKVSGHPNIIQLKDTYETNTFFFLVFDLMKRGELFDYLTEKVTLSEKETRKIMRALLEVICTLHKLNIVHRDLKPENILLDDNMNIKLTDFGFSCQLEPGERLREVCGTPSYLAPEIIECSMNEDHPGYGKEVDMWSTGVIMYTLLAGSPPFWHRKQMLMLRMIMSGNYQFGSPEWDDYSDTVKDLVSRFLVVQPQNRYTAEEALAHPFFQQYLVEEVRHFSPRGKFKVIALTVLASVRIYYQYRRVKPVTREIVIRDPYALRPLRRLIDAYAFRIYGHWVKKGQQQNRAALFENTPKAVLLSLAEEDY

[5] = target: Phosphorylase b kinase gamma catalytic chain, skeletal muscle/heart isoform (Homo sapiens) (UniProt Q16816); details: at 1 µM
[6] = target: T1, Phosphorylase b kinase gamma catalytic chain, liver/testis isoform (Homo sapiens) (UniProt P15735); details: at 0.1 µM
T1 sequence (whole entry): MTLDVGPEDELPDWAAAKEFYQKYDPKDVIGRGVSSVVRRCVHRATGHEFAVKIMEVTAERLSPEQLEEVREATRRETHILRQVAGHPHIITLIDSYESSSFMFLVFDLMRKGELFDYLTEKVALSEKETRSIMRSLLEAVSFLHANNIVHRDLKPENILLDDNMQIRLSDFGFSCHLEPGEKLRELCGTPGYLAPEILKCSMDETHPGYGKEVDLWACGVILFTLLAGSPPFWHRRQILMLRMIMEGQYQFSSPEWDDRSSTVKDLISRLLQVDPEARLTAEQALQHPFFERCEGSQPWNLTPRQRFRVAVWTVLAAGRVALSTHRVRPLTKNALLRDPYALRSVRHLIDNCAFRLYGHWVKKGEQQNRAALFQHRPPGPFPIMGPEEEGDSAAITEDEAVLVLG

[7] = target: T1, Phosphorylase b kinase gamma catalytic chain, liver/testis isoform (Homo sapiens); details: at 1 µM
[8] = target: Serine/threonine-protein kinase pim-1 (Homo sapiens) (UniProt P11309); details: at 0.1 µM
Chain of Serine/threonine-protein kinase pim-1 (Homo sapiens) (P11309 whole entry, looked up): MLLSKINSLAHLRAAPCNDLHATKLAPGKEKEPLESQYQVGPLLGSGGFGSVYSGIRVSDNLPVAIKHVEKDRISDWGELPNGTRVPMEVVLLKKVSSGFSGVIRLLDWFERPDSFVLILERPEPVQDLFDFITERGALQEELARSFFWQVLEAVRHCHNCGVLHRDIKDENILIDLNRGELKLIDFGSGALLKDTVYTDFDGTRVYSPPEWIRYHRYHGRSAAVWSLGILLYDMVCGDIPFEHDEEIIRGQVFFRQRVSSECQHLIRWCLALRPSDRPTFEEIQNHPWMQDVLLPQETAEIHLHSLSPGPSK

[9] = target: Serine/threonine-protein kinase pim-1 (Homo sapiens) (UniProt P11309); details: at 1 µM
[10] = target: Serine/threonine-protein kinase pim-2 (Homo sapiens) (UniProt Q9P1W9); details: at 0.1 µM;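 also: reported value is the mean percent inhibition of PIM2, measured in the GSK PKIS kinase inhibitor set screen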
Chain of Serine/threonine-protein kinase pim-2 (Homo sapiens) (Q9P1W9 whole entry, looked up): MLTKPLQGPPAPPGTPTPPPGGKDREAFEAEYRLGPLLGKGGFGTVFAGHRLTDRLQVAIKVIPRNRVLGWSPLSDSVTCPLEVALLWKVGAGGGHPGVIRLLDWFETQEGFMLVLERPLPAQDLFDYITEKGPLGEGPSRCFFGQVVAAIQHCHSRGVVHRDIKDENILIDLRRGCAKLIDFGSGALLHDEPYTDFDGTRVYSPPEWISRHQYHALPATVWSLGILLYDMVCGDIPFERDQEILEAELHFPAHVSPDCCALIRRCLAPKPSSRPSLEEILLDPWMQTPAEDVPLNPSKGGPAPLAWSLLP

Chain of Serine/threonine-protein kinase MARK2 (Homo sapiens) (Q7KZI7 whole entry, the tested form may be a part): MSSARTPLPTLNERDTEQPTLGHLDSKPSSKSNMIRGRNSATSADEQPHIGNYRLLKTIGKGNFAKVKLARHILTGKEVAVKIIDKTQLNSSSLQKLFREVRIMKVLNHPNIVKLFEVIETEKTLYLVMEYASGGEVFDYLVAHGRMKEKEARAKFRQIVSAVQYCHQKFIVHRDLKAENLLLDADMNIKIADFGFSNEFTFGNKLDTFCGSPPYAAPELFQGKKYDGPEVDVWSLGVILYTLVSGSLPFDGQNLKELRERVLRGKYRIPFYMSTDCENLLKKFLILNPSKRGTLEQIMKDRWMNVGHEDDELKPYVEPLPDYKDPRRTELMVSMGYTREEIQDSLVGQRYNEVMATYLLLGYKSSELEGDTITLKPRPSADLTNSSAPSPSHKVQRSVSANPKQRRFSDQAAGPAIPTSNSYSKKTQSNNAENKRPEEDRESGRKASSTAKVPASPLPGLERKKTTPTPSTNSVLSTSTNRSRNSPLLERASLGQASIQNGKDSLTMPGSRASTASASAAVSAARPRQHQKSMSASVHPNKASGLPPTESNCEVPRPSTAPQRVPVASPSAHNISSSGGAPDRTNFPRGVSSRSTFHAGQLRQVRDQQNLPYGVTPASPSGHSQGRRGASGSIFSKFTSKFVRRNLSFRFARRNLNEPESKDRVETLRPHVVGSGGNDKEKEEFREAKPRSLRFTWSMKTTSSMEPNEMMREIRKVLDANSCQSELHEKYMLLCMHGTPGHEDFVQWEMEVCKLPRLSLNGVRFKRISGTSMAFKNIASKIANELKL
Chain of PAS domain-containing serine/threonine-protein kinase (Homo sapiens) (Q96RG2 whole entry, the tested form may be a part, canonical isoform): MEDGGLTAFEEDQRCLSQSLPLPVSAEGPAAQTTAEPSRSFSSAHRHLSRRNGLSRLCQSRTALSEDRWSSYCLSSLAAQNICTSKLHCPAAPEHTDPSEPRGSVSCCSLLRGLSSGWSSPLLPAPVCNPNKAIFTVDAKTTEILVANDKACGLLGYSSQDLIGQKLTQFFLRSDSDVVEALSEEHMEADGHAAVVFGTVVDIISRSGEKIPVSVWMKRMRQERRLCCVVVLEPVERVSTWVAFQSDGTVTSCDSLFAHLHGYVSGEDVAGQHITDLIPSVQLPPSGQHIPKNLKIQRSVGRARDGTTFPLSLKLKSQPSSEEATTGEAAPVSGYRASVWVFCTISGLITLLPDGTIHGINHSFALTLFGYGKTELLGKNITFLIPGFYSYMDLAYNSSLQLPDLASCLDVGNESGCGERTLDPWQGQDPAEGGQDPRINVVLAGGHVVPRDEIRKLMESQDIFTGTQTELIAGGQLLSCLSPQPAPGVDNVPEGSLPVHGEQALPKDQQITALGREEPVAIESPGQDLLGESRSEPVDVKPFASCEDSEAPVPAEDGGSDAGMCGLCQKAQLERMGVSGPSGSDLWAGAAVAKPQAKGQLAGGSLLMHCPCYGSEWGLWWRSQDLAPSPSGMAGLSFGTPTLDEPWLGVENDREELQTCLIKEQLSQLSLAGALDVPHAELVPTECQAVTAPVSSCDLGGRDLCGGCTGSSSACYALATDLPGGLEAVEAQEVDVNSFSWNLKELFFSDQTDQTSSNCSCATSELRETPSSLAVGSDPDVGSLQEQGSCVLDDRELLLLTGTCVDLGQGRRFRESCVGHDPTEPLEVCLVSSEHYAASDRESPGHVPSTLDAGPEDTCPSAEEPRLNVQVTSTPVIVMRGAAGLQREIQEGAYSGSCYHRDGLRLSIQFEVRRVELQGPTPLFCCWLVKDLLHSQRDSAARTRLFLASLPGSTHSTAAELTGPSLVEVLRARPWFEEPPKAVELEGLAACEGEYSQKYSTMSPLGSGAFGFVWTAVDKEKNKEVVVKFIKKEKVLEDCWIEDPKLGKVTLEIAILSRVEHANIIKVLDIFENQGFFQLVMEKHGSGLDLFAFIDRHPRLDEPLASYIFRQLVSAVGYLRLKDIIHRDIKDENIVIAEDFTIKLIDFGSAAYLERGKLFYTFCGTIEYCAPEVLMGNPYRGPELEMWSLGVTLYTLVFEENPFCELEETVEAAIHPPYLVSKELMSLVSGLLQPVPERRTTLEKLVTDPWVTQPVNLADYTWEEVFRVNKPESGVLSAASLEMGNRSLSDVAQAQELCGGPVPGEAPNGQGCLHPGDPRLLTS

Compound | inhibition [1] | inhibition [2] | inhibition [3] | inhibition [4] | inhibition [5] | inhibition [6] | inhibition [7] | inhibition [8] | inhibition [9] | inhibition [10]
COC(=O)Nc1nc2ccc(Oc3ccc(NC(=O)Nc4cc(C(F)(F)F)ccc4F)cc3)cc2s1 | -0.26% | -0.29% | -0.57% | -9.77% | 1.81% | -0.83% | -1.17% | 0.9% | 1.19% | -0.21%
COc1cc(Nc2ncc(-c3ccccc3)o2)cc(OC)c1 | 2.52% | -1.02% | -0.79% | 5.83% | 14.1% | 4.54% | 5.45% | 1.14% | 1.63% | 0.58%
CCn1c(-c2nonc2N)nc2cncc(C(=O)NCCNC)c21 | 14% | 0.06% | 3.5% | 4.55% | 7.35% | 5.01% | 6.69% | 46.4% | 87% | 1.81%
CS(=O)(=O)CCNCc1ccc(-c2ccc3ncnc(Nc4ccc(OCc5ccccc5)cc4)c3c2)o1 | 1.67% | 0.96% | 0.95% | 4.83% | 4.75% | 4.78% | 4.2% | 1.47% | 1.03% | 0.19%
CN(c1ccc(NC(=O)NCCN2CCOCC2)cc1)c1ccnc(Nc2ccc(CS(C)(=O)=O)cc2)n1 | 2.47% | 0.41% | 2.08% | 2.5% | 5.5% | 2.91% | 6.71% | 0.61% | -0.22% | 0.04%
N#Cc1ccc2c(-c3ccnc(NC4CC4)n3)c(-c3ccc(F)cc3)nn2c1 | 0.62% | 1.11% | 0.62% | 0.42% | 2.62% | 1.29% | 0.44% | -0.01% | -1.52% | -0.15%
COc1ccccc1-c1cc(/C=C2\C(=O)Nc3ncc(Br)cc32)cc(Br)c1O | 2.22% | -1.52% | -3.29% | 3.58% | 7.04% | 4.87% | 3.85% | 0.14% | 3.18% | 0.1%
COc1c(C(N)=O)cc(-c2ccc(Cl)cc2)cc1-c1ccc(S(N)(=O)=O)cc1 | 1.57% | -2.39% | -1.49% | 0.45% | 3.12% | 3.72% | 5.17% | 1.83% | 2.23% | -0.64%
COc1cc(N2CCN(C(C)C)CC2)ccc1Nc1nc(Nc2cccc(F)c2C(=O)O)c2cc[nH]c2n1 | 3.36% | 0.65% | 0.52% | 8.07% | 39.8% | 6.18% | 19.9% | -0.13% | 1.42% | 0.01%
COc1ccc(-c2nn3ncccc3c2-c2ccnc(Nc3ccc(F)c(F)c3)n2)cc1 | 0.59% | 1.16% | 1.41% | 8.48% | 10.2% | 4.94% | 9.5% | 0.43% | 0.69% | 1.57%
COc1cccc(Nc2nccc(-c3cnn4ncccc34)n2)c1 | 21.4% | -0.19% | -1.63% | 2.67% | 27.6% | 4.4% | 18.8% | 0.85% | 6.56% | 0.37%
COc1cc(N2CCN(C(C)C)CC2)ccc1Nc1nc(Nc2cccc3ncccc23)c2cc[nH]c2n1 | 1.39% | -0.26% | -0.72% | 2.93% | 28.6% | -1.68% | 0.96% | 0.12% | 0.51% | -0.9%
CCN1CCC(C(=O)Nc2n[nH]c3nnc(-c4cccc(F)c4F)cc23)CC1 | 1.95% | 1.35% | 0.26% | 1.99% | 4.68% | -0.86% | -1.05% | -0.82% | 0.91% | 0.04%
O=C(O[C@H]1CN[C@H](C#Cc2cc3ncnc(Nc4ccc(OCc5cccc(F)c5)c(Cl)c4)c3s2)C1)N1CCOCC1 | -1.51% | 0.31% | 0.78% | 6.72% | 7.76% | 7.04% | 9.85% | 0.79% | 0.58% | -0.36%
CCS(=O)(=O)c1ccc(OC)c(Nc2ncc(-c3cccc(C(C)=O)c3)o2)c1 | -4.12% | 0.37% | 2.34% | 1.7% | 10.4% | 3.37% | 6.45% | 0.82% | 1.66% | -0.72%
O=C(Nc1n[nH]c2nnc(-c3cccnc3)cc12)C1CC1 | 1.5% | 1.31% | 0.02% | 0.1% | -0.03% | -1.23% | -1.9% | 26.1% | 74.5% | 4.25%

Compound | inhibition [1] | inhibition [2] | inhibition [3] | inhibition [4] | inhibition [5] | inhibition [6] | inhibition [7] | inhibition [8] | inhibition [9] | inhibition [10]
NS(=O)(=O)c1ccc(N/N=C2\C(=O)Nc3ccc(C(=O)NCc4ccncc4)cc32)cc1 | 21.3% | 0.76% | 2.6% | 5.19% | 28.9% | 4.99% | 11.4% | 1.75% | 7.29% | 0.12%
CCCNc1cccc(-n2ncc3c(N/N=C/c4ccncc4)ncnc32)c1 | 4.97% | 1.18% | 3.05% | 2.76% | 19.5% | 2.56% | 7.69% | 0.64% | 1.01% | 1.23%
COc1ccc(Nc2ncc(-c3ccccc3)o2)cc1OC | 16.8% | 0.54% | 0.81% | 5.28% | 28.9% | 0.22% | 2.01% | 1.41% | 2.22% | 1.11%
FC(F)(F)CNc1nccc(-c2cnn3ncccc23)n1 | 2.13% | 1.06% | 0.79% | 3.02% | 6.43% | 3.98% | 4.36% | 0.08% | 3.03% | -0.09%
CNC(=O)c1sc(-n2cnc3cc(OC)c(OC)cc32)cc1OCc1ccccc1C(F)(F)F | 1.67% | 0.35% | 0.79% | 4.21% | 3.69% | 5.8% | 5.01% | -0.73% | -0.07% | 0.37%
CN1CCN(Cc2ccc(-c3cc4ncnc(Nc5ccc(OCc6cccc(F)c6)c(Cl)c5)c4s3)o2)CC1 | 2.8% and -1.69% | 1.09% and -0.73% | 0.63% and 0.18% | 4.48% | 6.3% and 12.4% | 3.47% and 7.21% | 2.85% and 9.87% | -0.54% and 0.21% | 1.02% and 0.98% | -0.52% and 0.67%
CNC(=O)c1ncccc1Nc1nc(Nc2cc3c(cc2OC)CCCN3C(=O)CN(C)C)nc2[nH]ccc12 | 4.82% | 0.42% | -3.51% | 5.77% | 26.6% | 5.37% | 3.8% | 18.9% | 65.9% | 1.04%
COc1cccc(-n2ncc3c(N/N=C/c4ccc(C(=O)NCCN(C)C)cc4)ncnc32)c1 | 11.9% | 0.59% | -0.48% | 5.75% | 30.5% | 3.32% | 7.38% | 1.53% | 8.23% | 0.17%
Cc1nnc(-c2cccc(-c3ccc(C(=O)NCC4CC4)cc3)c2)o1 | 1.69% | 0.89% | 0.76% | 3.57% | 5.91% | 7.39% | 7.38% | -0.37% | 1.97% | 0.91%
Cc1cc(O)cc(C)c1/C=C/c1cncc(C(N)=O)c1 | 1.96% | 0.45% | -0.18% | 3.36% | 2.58% | 2.43% | 0.42% | 0.11% | 0.65% | 0.8%
CC1(C)CC(n2cnc(-c3ccc(F)cc3)c2-c2ccnc(N)n2)CC(C)(C)N1 | 0.44% | -1.3% | -0.73% | 3.51% | 2.36% | -0.42% | -1.13% | 0.93% | 1.49% | 0.4%
Nc1nccc(-c2c(-c3ccc(F)cc3)ncn2C2CCNCC2)n1 | 1.75% and 0.35% | -0.64% and -0.39% | -0.63% and -0.93% | -0.27% and 1.11% | 2.04% and 1.58% | -6.47% and 0.35% | -6.27% and -1.71% | 0.29% and -0.7% | 7.06% and -0.6% | -0.19% and 0.2%
COC(=O)Nc1nc2cc(Oc3ccc(NC(=O)Nc4ccccc4)cc3)ccc2[nH]1 | -0.9% | 0.34% | 1.02% | 4.15% | 5.64% | 4.43% | 6.25% | -0.24% | 0.02% | 0.15%
CN(C)CCNC(=O)Nc1ccc(N(C)c2ccnc(Nc3ccc(CS(C)(=O)=O)cc3)n2)cc1 | 7.11% | 1.26% | -0.25% | 2.14% | 4.59% | 4.64% | 1.59% | 1.06% | 1.39% | 0.27%
COc1cc2c(cc1Nc1nc(Nc3cccc(F)c3C(N)=O)c3cc[nH]c3n1)N(C(=O)CN1CCN(C(C)C)CC1)CC2 | 3.63% | -0.77% | -0.72% | 0.29% | 9.54% | 3.29% | 5.63% | 1.43% | 0.21% | -0.02%

— ChEMBL document CHEMBL1961873, “Compounds: GSK PKIS; Assays: Nanosyn kinase panel” (2012)
